Screens: PubChem, National Center for Advancing Translational Sciences (NCATS)
Most compounds without a hit are left out; they make up all but 1.3% or so of the library.
RXFP1 ag = agonists of human relaxin receptor RXFP1. Q9HBX9. HEK293T-RXFP1 cAMP TR-FRET, 30 min; response scale: percent of porcine relaxin response, buffer zero. Potency, µM (doses to about 57.5 µM), inactives show top-dose activation, usual class: activators. actives 0.3% (n = 370,000); active = well fitted activation curve with a large enough effect; inconclusive = small, poorly fitted or top-dose-only effect; note: potency is the fitted concentration of half-maximal effect; % is set by controls: 0 for no effect and ±100 for the full control effect; nearly all actives have a fitted effect of over 60% in size
Target sequence (Q9HBX9 whole entry, looked up): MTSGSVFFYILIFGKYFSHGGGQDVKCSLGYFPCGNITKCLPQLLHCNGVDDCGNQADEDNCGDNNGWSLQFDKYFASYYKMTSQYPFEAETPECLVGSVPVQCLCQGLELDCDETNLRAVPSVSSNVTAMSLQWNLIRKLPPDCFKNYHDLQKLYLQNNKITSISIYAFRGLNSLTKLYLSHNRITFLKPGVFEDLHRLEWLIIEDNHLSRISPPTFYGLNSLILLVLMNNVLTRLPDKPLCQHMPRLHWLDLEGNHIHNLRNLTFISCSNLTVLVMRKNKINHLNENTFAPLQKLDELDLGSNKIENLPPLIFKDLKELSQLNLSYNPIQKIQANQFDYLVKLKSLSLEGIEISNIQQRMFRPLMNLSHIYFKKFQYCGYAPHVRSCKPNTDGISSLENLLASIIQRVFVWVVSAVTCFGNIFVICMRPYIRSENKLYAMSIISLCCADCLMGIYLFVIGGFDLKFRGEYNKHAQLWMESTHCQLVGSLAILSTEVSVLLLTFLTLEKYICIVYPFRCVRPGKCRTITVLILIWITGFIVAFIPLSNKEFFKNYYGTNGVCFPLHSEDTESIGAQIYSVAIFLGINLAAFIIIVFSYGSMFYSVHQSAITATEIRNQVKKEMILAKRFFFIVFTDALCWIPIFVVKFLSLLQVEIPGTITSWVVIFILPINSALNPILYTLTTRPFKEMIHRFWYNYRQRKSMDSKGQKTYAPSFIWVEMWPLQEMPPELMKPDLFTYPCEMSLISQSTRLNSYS
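cAMP rise read by TR-FRET after 30 min, 37C compound exposure (up to 58 uM) in RXFP1-transfected HEK293 cells with Ro 20174 present. EC50 from Hill-equation fits, with 29 nM porcine relaxin as 100% and buffer as basal.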
gsp antagonist = antagonizes gsp, the McCune-Albright syndrome mutation | gsp-mutant cells, cAMP HTRF, 30 min | Potency, µM (highest dose often 76.9 µM), inactives show at the highest dose activity change, negative = inhibition, usual class: inhibitors | actives 0.4% (n = 340,000) | AID 624288; calls by dose curve; cell line not stated here;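 note: intracellular cAMP measured with PDE inhibitor Ro 20-1724 present during compound exposure; potency is the fitted concentration of half-maximal effect; % is set by controls: 0 for no effect and ±100 for the full control effect; nearly all actives have a fitted effect of over 65% in size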
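Cells, 2000/well, grown 16–24 h in DMEM 10% FBS with 0.5 mg/ml G418, then compounds plus […] (300 uM addition stock), 30 min at 37C. cAMP read by HTRF (cAMP-d2 and anti-cAMP antibody-K in lysis buffer) after 30 min RT.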
gsp agonist = gsp mutant agonism; gsp mutant cells, cAMP HTRF, 30 min; Potency, µM (series often up to 76.9 µM), for the others: top-dose activation (cAMP increase), actives largely listed as activators; actives 0.13% (n = 340,000); active = well fitted activation curve with a large enough effect; inconclusive = small, poorly fitted or top-dose-only effect, or another doubt; inactive = no such curve, though single readings can be large or run the other way; cell line not stated here;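 note: phosphodiesterase inhibitor Ro 20-1724 added with compounds to block cAMP breakdown; potency is the fitted concentration of half-maximal effect; nearly all actives have a fitted effect of over 60% in size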
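Cells stably selected in G418 were plated at 2000/well, grown 16-24 hr, then given compounds in DMSO with the PDE inhibitor […] (300 uM solution added) for 30 min at 37C; cAMP was read by HTRF.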
RXFP1 antagonist = RXFP1 (human) relaxin receptor antagonism; Q9HBX9; HEK293-RXFP1, relaxin-stimulated cAMP HTRF, 30 min; stronger effect = lower value; activity change, negative = inhibition, % at 57.5 µM; actives 0.59% (n = 350,000); AID 1259400;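 active = activity change of -60% or lower, but not beyond a set lower limit; inconclusive = change between -60% and -40%, or beyond the set limit; inactive = change above -40%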; note: % is set by controls: 0 for no effect and ±100 for the full control effect
Akt phos inh = inhibitors of Akt phosphorylation; activity change, % for hits at 50 µM; Neuro2A IGF-stimulated pAkt S473 HTRF, 20 min; stronger effect = lower value; actives 0.32% (n = 360,000); in the data active = activity change below about -80%; inconclusive = mostly about -51% to -80%; note: % is set by controls: 0 for no effect and ±100 for the full control effect
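Neuro2A cells in DMEM with 0.5% FBS, overnight at 37 deg C, given compound at single 50 µM final, then IGF (6 nM final) for 20 min at 37 deg C. Lysed; phospho-Akt Ser473 by HTRF after 24 h, 665/615 ratio.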
Starred values were filed as active, the others as inactive; [ ] = dose if it differs, or a comment.

Screening CC(=O)c1ccc(N=Cc2c(O)n(-c3cc(Cl)ccc3N3CCOCC3)c(=O)c3ccccc23)cc1 returned RXFP1 ag 0%, gsp antagonist 3%, gsp agonist 2%, RXFP1 antagonist 2 and Akt phos inh -120%*.
c1ccc(C(CN2CCOCC2)c2ccccc2)cc1 was read as RXFP1 ag 1%, gsp antagonist -1%, gsp agonist 15% and RXFP1 antagonist 10.
For CCc1ccccc1NC(=O)c1cn(C)c(=O)c2ccccc12 the results were RXFP1 ag 3% and RXFP1 antagonist -3.
`CC(=O)N1CC(=O)N=C1SCC(=O)Nc1nc(-c2ccccc2)c(-c2ccccc2)s1` gave RXFP1 ag 1%, gsp antagonist -25%, gsp agonist -46%, RXFP1 antagonist -86* and Akt phos inh inactive.
For CCCn1c(=O)[nH]c2ccccc21 the results were RXFP1 ag 0%, gsp antagonist 3%, gsp agonist -7% and RXFP1 antagonist 0.
O=C(Nc1ccc(N2CCCCC2)cc1)c1ccccn1 was read as RXFP1 ag 1%, gsp antagonist -9%, gsp agonist inconclusive, RXFP1 antagonist -72* and Akt phos inh inactive.
For CN(c1ccccc1)S(=O)(=O)c1cccc(NC(=O)COc2cccc([N+](=O)[O-])c2)c1 the results were RXFP1 ag 1%, gsp antagonist inconclusive, gsp agonist -5%, RXFP1 antagonist -1 and Akt phos inh inactive.
Screening Cc1ccc(Nc2c(F)cccc2Cl)c(CC(=O)O)c1 returned RXFP1 antagonist -29.
Screening Cc1ccc(C)c(N2CCN(C(=O)CCNC(=O)Cn3ccc4ccccc4c3=O)CC2)c1 returned RXFP1 ag 1%, gsp antagonist -17%, gsp agonist inconclusive, RXFP1 antagonist -2 and Akt phos inh inactive.
For COC(=O)Nc1nc(-c2ccccc2)c(C(=O)c2ccc(Cl)cc2)s1 the results were RXFP1 ag 18%, gsp antagonist 13%, gsp agonist 0%, RXFP1 antagonist -4 and Akt phos inh -86%*.
COCCCNCCCCOc1ccc(OCc2ccccc2)cc1 was read as RXFP1 ag 1%, gsp antagonist -5%, gsp agonist -40%, RXFP1 antagonist -28 and Akt phos inh inactive.
`CCc1sc(C(=O)Nc2nc(-c3ccccn3)cs2)cc1C` gave gsp antagonist -2%, gsp agonist -4%, RXFP1 antagonist -69* and Akt phos inh inactive.
C=C(C)COc1ccc(-c2[nH]ncc2-c2ccc(OC)c(OC)c2)c(O)c1 was read as RXFP1 ag 2%, gsp antagonist 1%, gsp agonist 0% and RXFP1 antagonist -78*.
`CCN(Cc1ccccc1)C(=O)C1CCC(CNS(=O)(=O)c2ccc3c(c2)CCCC(=O)N3)CC1` (stereo not given) gave RXFP1 ag 3%.
`O=C1/C(=C/c2cccs2)SC(=S)N1N1CCOCC1` gave RXFP1 ag 0%, gsp antagonist -5%, gsp agonist 3%, RXFP1 antagonist -96* and Akt phos inh inactive.
COc1ccc(OC)c(NC(=O)Nc2cccc(OCc3cc(=O)n4cc(C)ccc4n3)c2)c1 was read as RXFP1 ag 5% and RXFP1 antagonist -21.
Screening Cc1ccc(-c2n[nH]c(=S)n2/N=C/C=C/c2ccccc2[N+](=O)[O-])cc1 returned RXFP1 ag 2%, gsp antagonist -15%, gsp agonist -28%, RXFP1 antagonist -29 and Akt phos inh inactive.
O=C(Nc1ccc(F)c(Cl)c1)Nc1c[nH]c(=O)[nH]c1=O was read as RXFP1 ag -2% and RXFP1 antagonist -6.
Screening CCCC(O)(c1ccccc1)C(CN1CCOCC1)c1ccccc1 (stereo not given) returned RXFP1 ag -4%, gsp antagonist 4%, gsp agonist inconclusive, RXFP1 antagonist -14 and Akt phos inh inactive.
`Cc1ccc(-c2c(C(=O)NCCc3ccccc3)oc(=O)c3ccccc23)cc1` gave RXFP1 ag 3% and RXFP1 antagonist -17.
For C/C=C(/C(=C/C)c1ccc(OC(C)=O)cc1)c1ccc(OC(C)=O)cc1 the results were RXFP1 antagonist -12.
`COc1cc(O)oc1C=Nc1ccc(Cl)cc1` gave RXFP1 ag 2%, gsp antagonist 3%, gsp agonist 6%, RXFP1 antagonist 2 and Akt phos inh -119%*.
Screening COc1cc(CN(C(=O)COc2ccc(Br)cc2)c2ccccn2)cc(OC)c1OC returned RXFP1 ag -1%.
For Cc1cc(-c2ccccc2)nc(SCc2ccc(C(=O)O)o2)n1 the results were RXFP1 ag -1%, gsp antagonist -8%[15.4 µM], gsp agonist -1%, RXFP1 antagonist -11 and Akt phos inh inactive.
CCc1ccc(CN(Cc2ccco2)C(=O)COc2ccc(Cl)cc2C)cc1 was read as RXFP1 ag 0% and RXFP1 antagonist -69*.
For COc1ccccc1/C=C1\SC(=S)N(CC(=O)NC2CCS(=O)(=O)C2)C1=O (stereo not given) the results were RXFP1 ag -2%, gsp antagonist -40%, gsp agonist 18%, RXFP1 antagonist 3 and Akt phos inh inactive.
For COc1ccccc1N1CCN(S(=O)(=O)CCNC(=O)COc2ccc(C(C)C)cc2)CC1 the results were RXFP1 ag 2% and RXFP1 antagonist inconclusive.
CC1CCCCN1C(=O)c1cccc(NC2=C(Cl)C(=O)N(Cc3ccccc3)C2=O)c1 (stereo not given) was read as RXFP1 ag 0%, gsp antagonist 28µM*, gsp agonist -5%, RXFP1 antagonist 1 and Akt phos inh inactive.
Screening c1ccc(CC(Cc2ccccc2)c2ccccn2)cc1 returned gsp antagonist -5%, gsp agonist -115%, RXFP1 antagonist -13 and Akt phos inh inactive.
`COc1ccc2cc(C(=O)C3CCCN(C(=O)CCc4ccccn4)C3)ccc2c1` (stereo not given) gave RXFP1 ag 2%, gsp antagonist 4.5µM*, gsp agonist -12%[15.4 µM], RXFP1 antagonist -3 and Akt phos inh inactive.
Screening COc1cccc(NC(=O)Nc2nc(SC(C)(C)C)ns2)c1 returned RXFP1 ag 1%, gsp antagonist 40µM*, gsp agonist -44%, RXFP1 antagonist -33 and Akt phos inh inactive.
For C=CCn1c(Sc2ncc([N+](=O)[O-])s2)n[nH]c1=O the results were RXFP1 ag 4%, gsp antagonist 1%, gsp agonist 7%[15.4 µM], RXFP1 antagonist -80* and Akt phos inh inactive.
Screening COC(=O)c1ccc(Cn2cc(/C=C\[N+](=O)[O-])c3ccccc32)o1 returned RXFP1 ag -2%, gsp antagonist 5%, gsp agonist -22%, RXFP1 antagonist -95* and Akt phos inh inactive.
For CC(C)Oc1ccc(CNC(=O)c2ccc3nc(C(C)C)oc3c2)cc1 the results were RXFP1 ag 1% and RXFP1 antagonist -5.
